Gal4-VP16 FLuc: VP16 counterscreen qHTS for inhibitors of ROR gamma transcriptional activity; 310,000 tested, 3.5% active; Drosophila S2 Gal4-VP16 UAS-luciferase, luminescence, 20 h; Potency, µM (doses to about 53.6 µM), without a hit: at the highest dose activity, negative = inhibition, hits mostly inhibitors; AID 2546, 2010;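 further: Gal4-VP16 expression switched on by copper sulfate through the metallothionein promoter; nearly all actives have a fitted effect of over 50% in size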
ELG1 repair inh: qHTS screen for small molecules that inhibit ELG1-dependent DNA repair in human embryonic kidney (HEK293T) cells expressing luciferase-tagged ELG1; HEK293T ELG1-luciferase reporter, luminescence, 16 h; DNA damage induced by 5-fluorouridine; Potency, µM (top dose mostly 46.1 µM), for inactives: top-dose activity change, negative = inhibition, most hits filed as inhibitors; 330,000 tested, 2.3% active; further: nearly all actives have a fitted effect of over 55% in size
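DMSO vehicle served as the neutral condition. Each well held 2,000 cells given 5-fluorouridine plus compound; after 16 hr at 37 °C/5% CO2, ONE-Glo was added and luciferase measured 30 min later.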
TDP1 cell noCPT: qHTS for Inhibitors of human tyrosyl-DNA phosphodiesterase 1 (TDP1): qHTS in cells in absence of CPT; DT40 Tdp1-/- hTDP1 cells, no CPT, ATP luminescence, 48 h; Potency, µM (doses to about 46.2 µM), for inactives: top-dose activity change, negative = growth inhibition, actives largely listed as inhibitors; 420,000 tested, 15% active; AID 686978, 2013; further: nearly all actives have a fitted effect of over 55% in size
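Chicken DT40 Tdp1-/- cells stably complemented with human TDP1 were seeded at 400 cells/well with DMSO in place of 20 nM camptothecin. After compound pinning, cells grew at least 48 hr at 37 °C; viability read by CellTiter-Glo luminescence.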
TDP1 cell CPT: qHTS for Inhibitors of human tyrosyl-DNA phosphodiesterase 1 (TDP1): qHTS in cells in presence of CPT | chicken DT40 Tdp1-/-;hTDP1 cells + 20 nM CPT, ATP luminescence, 48 h | Potency, µM (highest dose often 46.2 µM), for inactives: top-dose activity change, negative = growth inhibition, usual class: inhibitors | 420,000 tested, 12% active; further: nearly all actives have a fitted effect of over 55% in size
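Chicken DT40 Tdp1-/- cells stably complemented with human TDP1 were seeded at 400 cells/well in medium containing 20 nM camptothecin, exposed to pin-transferred compounds, and grown at 37 °C for at least 48 hr. Viability was read as ATP luminescence.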
ALOX12 inh: Primary qHTS assay for inhibitors of human arachidonate 12S-lipoxygenase (ALOX12): Round 2; Polyunsaturated fatty acid lipoxygenase ALOX12 (Homo sapiens), P18054; purified 12hLO, xylenol orange hydroperoxide absorbance; Potency, µM (series often up to 108 µM), for inactives: top-dose activity change, negative = inhibition, actives largely listed as inhibitors; 580,000 tested, 1.1% active; AID 1671190, 2021
Target sequence (P18054 whole entry, looked up): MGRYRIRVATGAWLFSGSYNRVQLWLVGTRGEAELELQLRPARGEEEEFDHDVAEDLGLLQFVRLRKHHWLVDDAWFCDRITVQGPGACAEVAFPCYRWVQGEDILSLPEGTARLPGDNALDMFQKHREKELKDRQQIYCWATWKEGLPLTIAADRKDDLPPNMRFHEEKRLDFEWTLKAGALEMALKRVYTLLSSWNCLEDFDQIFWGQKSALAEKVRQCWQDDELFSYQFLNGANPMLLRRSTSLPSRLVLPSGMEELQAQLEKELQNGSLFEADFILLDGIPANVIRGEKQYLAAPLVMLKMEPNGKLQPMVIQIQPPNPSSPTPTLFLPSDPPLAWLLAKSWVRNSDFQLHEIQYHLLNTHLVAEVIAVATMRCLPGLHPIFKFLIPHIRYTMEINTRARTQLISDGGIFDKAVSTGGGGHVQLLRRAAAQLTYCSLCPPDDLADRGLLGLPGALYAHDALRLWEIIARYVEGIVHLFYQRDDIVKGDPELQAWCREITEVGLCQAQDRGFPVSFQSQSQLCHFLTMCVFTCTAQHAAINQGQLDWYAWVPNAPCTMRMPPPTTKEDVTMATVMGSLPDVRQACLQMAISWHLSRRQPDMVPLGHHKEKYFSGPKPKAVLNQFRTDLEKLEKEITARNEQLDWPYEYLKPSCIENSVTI
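Purified human 12hLO at 150 nM in 25 mM Hepes, 0.01% Triton X-100, pH 7.0, preincubated 15 min at room temperature with compound. Reaction started with 40 uM arachidonic acid, 30 min at room temperature. Hydroperoxide measured by Fe-xylenol orange, 573/405 nm absorbance ratio.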
RORgamma inh: qHTS for inhibitors of ROR gamma transcriptional activity. Drosophila S2 Gal4-RORgamma UAS-luciferase reporter, 20 h. Potency, µM (doses to about 53.6 µM), for inactives: at the top dose activity change, negative = inhibition, most hits filed as inhibitors. 310,000 tested, 5.4% active. AID 2551, 2010; further: nearly all actives have a fitted effect of over 60% in size
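Using a luciferase readout, inhibitors were identified by reduced reporter activity in Drosophila cells coexpressing a copper-inducible Gal4–ROR gamma fusion and UAS-driven Photinus luciferase, incubated 20 hr after 700 uM copper sulfate.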
Numbers without * were called inactive; ? = inconclusive; . = not tested or not shown. Shown are actives, neighbours in structure and some others; about 15% of the full set was active somewhere. The call rests on the fitted dose curve; in most records, active means well fitted curve in the direction sought with a large enough effect; inconclusive means small, poorly fitted or top-dose-only effect, or another doubt; inactive means no such curve, though single readings can be large; an effect the other way counts as inactive or inconclusive. On the % scale 0 is the no-effect control and ±100 the full control effect; potency means the concentration at half of the fitted maximal effect.

SMILES | Gal4-VP16 FLuc | ELG1 repair inh | TDP1 cell noCPT | TDP1 cell CPT | ALOX12 inh | RORgamma inh
COc1ccc(NC(C)C(=O)Nc2ccc(C(C)(C)C)cc2)cc1Cl (configuration not stated) | ? | 15.7% | ? | 29.1µM* | -26.6% | ?
COc1ccc(N2CCN(c3nc(Nc4ccc(F)cc4)nc(OC)n3)CC2)cc1 | -1.4% | 3.3% | . | . | . | -6.3%
CCOC(=O)C1=C(CSc2nc(CC)c(C)cc2C#N)OC(N)=C(C#N)C1c1ccc(OC)cc1 (configuration not stated) | 12.2% | 13.2% | 16.4µM* | ? | -24.2% | -36.3%
Cc1ccc(C2(c3ccccc3)NC(=O)N(CC(=O)N3CC(=O)Nc4ccccc43)C2=O)cc1C (configuration not stated) | . | 8.2% | 23.1µM* | ? | -9.5% | .
C=CCC[C@H](Cc1ccc(F)cc1)C(=O)OC[C@@H](C)NC(=O)[C@H](CC=C)CC(=O)NCCO | . | 17.7% | ? | -23.4% | -8.1% | .
CCc1noc(-c2cn(C3CCN(C(=O)c4ccc(OC(F)(F)F)cc4)CC3)nn2)n1 | . | . | . | . | 10.0% | .
Cc1ccc(C2(c3ccccc3)NC(=O)N(CC(=O)NC3CCCCC3)C2=O)cc1C (configuration not stated) | . | -7.2% | 18.4µM* | ? | -27.0% | .
O=C(NCC(F)(F)F)C1CCN(Cc2ccccc2)CC1 | . | . | . | . | -4.7% | .
COc1ccc(OC)c(S(=O)(=O)NCC(c2cccs2)N2CCc3ccccc3C2)c1 (configuration not stated) | . | 29.3% | ? | 16.4µM* | -10.9% | .
CC(C)C1CN(C(=O)CCn2ccc(=O)[nH]c2=O)CCC(=O)N1CC1CC1 (configuration not stated) | . | . | . | . | 17.7% | .
CNC(=O)c1cccc(NC(=O)c2cccc(OCc3c(C)noc3C)c2)c1 | . | . | . | . | 8.1% | .
O=[N+]([O-])c1ccc(Cl)cc1Sc1nc2ccccc2o1 | -3.8% | -1.0% | ? | ? | -0.1% | -16.3%
Cc1ccc(C(=O)NNC(=S)NC(=O)c2ccc(Cl)cc2Cl)cc1 | 7.4% | 4.6% | ? | ? | ? | -27.1%
COc1ccc(C(=O)/C=C/c2cc(C(=O)O)cc3c2OCOC3)c(O)c1 | 27.2% | ? | 23.1µM* | ? | -24.0% | -32.0%
C/C(=N\NC(=O)c1cc(Br)ccc1O)c1cccc(NC(=O)c2ccccc2F)c1 | 1.2% | ? | 8.4% | -0.8% | -10.1% | 11.2µM*
O=C1C=C(c2ccc(-c3ccccc3)c(F)c2)C[C@@H](c2ccc(F)cc2)C1 | . | -15.0% | ? | ? | 2.3% | .
O=C(CCCn1c(=O)[nH]c2ccccc2c1=O)NCCSCc1ccccc1 | -11.0% | 4.3% | -25.0% | -21.1% | 2.8% | -1.6%
Cc1nc(NC(=O)CSc2cc(C)c3ccccc3n2)c(Cl)cc1Cl | ? | -0.6% | ? | ? | -16.9% | 2.51µM*
C=CCCN(Cc1ccccc1)S(=O)(=O)c1cc(Br)ccc1Br | . | -12.8% | 14.6µM* | ? | 0.7% | .
COCc1ccc(C(=O)Nc2ccc(NC(C)=O)cc2C(F)(F)F)cc1 | . | . | . | . | -2.4% | .
Cc1ccccc1Nc1c(-c2ccc(N3CCOCC3)cc2)nc2ccccn12 | . | . | ? | ? | -15.1% | .
O=C1NC[C@H](CC2CCCCC2)N(CCc2cccc3ccccc23)C1=O | . | . | 16.4µM* | ? | -8.9% | .
Cc1ccc(C2(c3noc(CN(C)Cc4cccnc4)n3)CCCC2)cc1 | 12.6µM* | 7.9% | ? | ? | 21.4% | ?
O=C(c1cc2ccccc2oc1=O)N1CCN(c2cccc(Cl)c2)CC1 | . | . | . | . | -1.7% | .
Clc1cccc(N2CCN(c3c4c(nc5nncn35)CCC4)CC2)c1 | . | . | 7.31µM* | 18.4µM* | -28.7% | .
SMILES | Gal4-VP16 FLuc | ELG1 repair inh | TDP1 cell noCPT | TDP1 cell CPT | ALOX12 inh | RORgamma inh
CC(=O)Nc1ccc(NC(=O)c2ccc(C3SCC(=O)N3CCc3ccccc3)cc2)cc1 (configuration not stated) | -13.0% | 23.1µM* | -24.2% | -16.3% | 25.7% | ?
CCCn1c(=S)[nH]c2cc(OC)c(OC)cc2c1=O | 7.94µM* | . | -11.7% | -2.9% | -26.9% | 3.16µM*
COCCNC(=O)C1COC2(CCN(C(=O)c3ccc(F)cc3)CC2)N1C(=O)c1cccc(OC)c1 (configuration not stated) | . | . | . | . | 8.8% | .
COc1cccc(N(CC(=O)NCCN2CCOCC2)S(=O)(=O)c2ccccc2)c1 | . | 6.1% | -8.4% | -0.9% | 6.9% | .
CC1CCCCC1NC(=O)c1cccc(S(=O)(=O)N2CCN(Cc3ccccc3)CC2)c1 (configuration not stated) | . | -18.0% | 20.6µM* | 16.4µM* | 0.8% | .
CCC(C)NC(=O)c1ccc2c(c1)N=C(C)c1cc(C)ccc1S2 (configuration not stated) | . | . | 5.17µM* | 3.26µM* | 0.0% | .
CCC(=O)OCOc1ccc(/C=C2/CCC(CN(C)C)C2=O)cc1 (configuration not stated) | . | . | 2.91µM* | 2.31µM* | 35.5µM* | .
CCc1ccc2c(c1)NC(=O)C2(C)Cc1ccccc1 (configuration not stated) | . | . | ? | ? | -0.8% | .
CCN(CC)C(=O)c1cccc(NC(=O)c2cccc3cccnc23)c1 | . | . | . | . | -23.0% | .
c1ccc2[nH]c(C3CCC(Cn4cc(-c5cncnc5)nn4)CC3)nc2c1 (configuration not stated) | . | . | . | . | 3.4% | .
CC(C(=O)Nc1ccc(F)cc1)n1nnc2sc(-c3ccccc3)cc2c1=O (configuration not stated) | . | . | . | . | 31.6µM* | .

Screens from PubChem.
